The source of these data is PubChem BioAssay (EPA / NIEHS).

Assay [1] in a line: CCTE_Shafer_MEA_acute_per_network_burst_electrodes_number_mean: CCTE's Neural Acute Assay for Mean Number of Electrodes in a Network Burst, Shafer Lab (AID 2284021).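 Also: curves fitted for decreases only so hits reduce electrodes per burst.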 The method, boiled down: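 Rat primary cortical neurons on 16-electrode MEA wells were recorded 40 min at baseline on DIV 13 or 15, then 40 min after compound (0.03-40 uM), at 37 C. Value is percent change per well, fitted in loss direction versus DMSO.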

Assay [2] is described as follows: CCTE_Shafer_MEA_acute_cross_correlation_area: CCTE's Neural Acute Assay for Area of Cross Correlation, Shafer Lab (AID 2284024).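 Also: area under pooled inter-electrode spike cross-correlation near zero lag as percent change from own baseline; curves fitted for loss of cross-correlation area so actives lower synchrony.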 A digest of the protocol: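 Primary rat cortical neurons on 48-well MEA plates (16 electrodes/well) were recorded 40 min at baseline on DIV 13 or 15, then 40 min with compound (0.03-40 uM) at 37 C; cross-correlation area expressed as percent change from baseline.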

Assay [3] in a line: CCTE_Shafer_MEA_acute_synchrony_index: CCTE's Neural Acute Assay for Synchrony, Shafer Lab (AID 2284027).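 Also: network synchrony index of spontaneous spiking in primary rat cortical neurons on MEAs; fitted for loss of signal so actives lower synchrony relative to DMSO.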 A digest of the protocol:
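Primary rat cortical neurons on 48-well MEAs, dosed at 0.03–40 uM on DIV 13 or 15. Spikes are recorded for 40 min at 37C before and after exposure, and synchrony index (0–1) is expressed as percent change from baseline per well.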

In assay [4] the target is Estrogen receptor (Homo sapiens) (UniProt P03372). Description: CCTE_Deisenroth_AIME_384WELL_LUC_Active: CCTE's 384-well Estrogen Receptor Transactivation Assay with AIME metabolic competence (ERTA luciferase; metabolism positive), Deisenroth Lab (AID 2284030; active = hit-call score of the fitted dose curve at least 0.9, where 1 is the maximum). A digest of the protocol: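 Test chemicals (10-point series, 0.002 - 200 uM) were preincubated 2 hours with alginate-immobilized phenobarbital/beta-naphthoflavone-induced male Sprague Dawley rat liver S9; conditioned medium then went onto VM7Luc4E2 breast cells for 24 hour. Luciferase gain-of-signal fitted relative to 17beta-estradiol.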

The nature of assay [5]: CCTE_Shafer_MEA_dev_firing_rate_mean: CCTE's Neural Network Formation Assay for Mean Firing Rate, Shafer Lab (AID 2284031). The method, boiled down:
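Primary rat cortical neurons on 48-well MEA plates, exposed from plating day 0 with dosing renewed on DIV 5 and 9. Mean well firing rate over active electrodes, recorded days 5, 7, 9, 12, summarised as trapezoidal AUC.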

A short description of assay [6]: CCTE_Shafer_MEA_dev_per_burst_spike_percent: CCTE's Neural Network Formation Assay for Percent of Spikes in a Burst, Shafer Lab (AID 2284032).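 As to AC50: fitted as a decrease in burst spike percentage below DMSO baseline.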 A digest of the protocol: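 Rat primary cortical neurons on 16-electrode MEA wells, dosed from plating day 0 for 12 days with renewal on DIV 5 and 9; spikes-in-bursts percentage averaged over bursting electrodes, collapsed as AUC across days 5, 7, 9, 12; loss direction versus DMSO.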

Assay [7] can be described thus: CCTE_Deisenroth_AIME_384WELL_CTox_Active: Cytotoxicity Assessment (CTOX) in CCTE's 384-well Estrogen Receptor Transactivation Assay with AIME metabolic competence (metabolism positive), Deisenroth Lab (AID 2284037; active = hit-call score of the fitted dose curve at least 0.9, where 1 is the maximum;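 also: activity means signal loss indicating cell death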). A digest of the protocol: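 VM7Luc4E2 breast cells received medium pre-incubated 2 h with chemical over alginate microspheres holding induced male Sprague Dawley rat liver S9; viability read 24 h later by protease-substrate fluorescence. Loss of signal, bidirectional fit, 0.002–200 uM.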

In assay [8] the target is Estrogen receptor (Homo sapiens) (UniProt P03372). The assay is described as follows: CCTE_Deisenroth_AIME_384WELL_LUC_Inactive: CCTE's 384-well Estrogen Receptor Transactivation Assay without AIME metabolic competence (ERTA luciferase; metabolism negative), Deisenroth Lab (AID 2284038; active = hit-call score of the fitted dose curve at least 0.9, where 1 is the maximum;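 also: hits raise estrogen receptor luciferase signal so potencies reflect agonists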). The method, boiled down:
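Metabolism-negative mode: chemicals (10-point, 0.002–200 uM) held 2 h with alginate-water microspheres, then conditioned medium applied to VM7Luc4E2 cells for 24 h. Luciferase induction referenced to 17beta-estradiol.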

Assay [9] can be described thus: CCTE_Deisenroth_AIME_384WELL_CTox_Inactive: Cytotoxicity Assessment (CTOX) in CCTE's 384-well Estrogen Receptor Transactivation Assay without AIME metabolic competence (metabolism negative), Deisenroth Lab (AID 2284039; active = hit-call score of the fitted dose curve at least 0.9, where 1 is the maximum;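 also: cell viability via live-cell protease substrate cleaved to fluorescent probe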). The method, boiled down: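 Fluorescent protease-substrate viability readout after 24 h exposure of VM7Luc4E2 cells to conditioned medium. Chemicals (0.002–200 uM) first sat 2 h over alginate-water beads, no S9. Data fitted bidirectionally, loss of signal meaning viability loss.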

Assay [10] concerns the target Estrogen receptor (Homo sapiens) (UniProt P03372). Description: CCTE_Deisenroth_AIME_384WELL_LUC_Shift: CCTE's 384-well Estrogen Receptor Transactivation Assay with AIME metabolic competence data shift (ERTA luciferase; difference in metabolism positive and negative), Deisenroth Lab (AID 2284041).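 Also: shift is response with S9 minus without S9 so positive means metabolism raised ER signal.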 A digest of the protocol: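 Here, parent compounds undergo 2 h phase I metabolism by PB/BNF-induced rat S9 before 24 h transactivation in VM7Luc4E2 cells; the curve models S9-positive minus S9-negative response over a 10-point series.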

Assay [11] is described as follows: CCTE_Shafer_MEA_dev_burst_rate: CCTE's Neural Network Formation Assay for Burst Rate, Shafer Lab (AID 2284042). The method, boiled down:
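Exposure ran continuously over 12 days of network development in rat cortical cultures, with compound refreshed during full media changes on DIV 5 and 9. Single-electrode bursts per recording time, well-mean over active electrodes, trapezoidal AUC across days 5–12, fitted downward relative to DMSO.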

Assay [12] in a line: CCTE_Shafer_MEA_dev_per_burst_interspike_interval: CCTE's Neural Network Formation Assay for Burst Interspike Interval, Shafer Lab (AID 2284044).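 Also: mean spike spacing inside bursts as AUC over recordings on days 5 7 9 12.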 A digest of the protocol: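 Rat cortical primary cultures, 16 electrodes/well; compound from plating, renewed with full media change DIV 5 and 9. Spikes via adaptive detector; per-burst ISI well-mean over active bursting electrodes; AUC of DIV 5/7/9/12 recordings; loss-direction fit vs DMSO.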

Assay [13] is described as follows: CCTE_Shafer_MEA_dev_burst_duration_mean: CCTE's Neural Network Formation Assay for Mean Burst Duration, Shafer Lab (AID 2284045). The method, boiled down: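 Primary rat cortical neurons on PEI-coated 16-electrode MEA wells, exposed from plating through day 12 with compound renewed at DIV 5 and 9; spontaneous activity recorded days 5, 7, 9, 12. Well-mean burst duration collapsed as trapezoidal AUC, fitted for loss versus DMSO.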

Assay [14] can be described thus: CCTE_Shafer_MEA_dev_interburst_interval_mean: CCTE's Neural Network Formation Assay for Mean Interburst Interval, Shafer Lab (AID 2284046).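 Also: curve fitted for decrease in interburst interval relative to DMSO.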 A digest of the protocol: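 Primary rat cortical neurons on PEI-coated 48-well MEA plates (laminin added with cells at plating) (16 electrodes/well), exposed from plating day 0 with renewal at DIV 5 and 9. Mean inter-burst interval averaged over bursting electrodes, AUC across days 5, 7, 9, 12; DMSO baseline.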

Assay [15] is described as follows: CCTE_Shafer_MEA_dev_inter_network_spike_interval_mean: CCTE's Neural Network Formation Assay for Mean Inter-network Spike Interval, Shafer Lab (AID 2284047). The method, boiled down: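 Mean time between consecutive network-spike peaks, recorded extracellularly (adaptive spike detection) on DIV 5, 7, 9 and 12, summarized as trapezoidal AUC. Rat cortical cultures on MEAs dosed continuously days 0–12, re-dosed at feeds; loss-of-signal fit relative to DMSO.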

Assay [16] in a line: CCTE_Shafer_MEA_dev_network_spike_number: CCTE's Neural Network Formation Assay for Number of Network Spikes, Shafer Lab (AID 2284048).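 Also: synchronized bursts across electrodes counted on days 5 7 9 12 and integrated as AUC.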 A digest of the protocol:
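Primary rat cortical neurons were seeded at 1.5 x 10^5 cells/well on PEI-coated 16-electrode MEA wells with laminin, exposed from plating day 0, compound renewed at DIV 5 and 9. Network spikes were recorded on days 5, 7, 9, 12 and summarized as trapezoidal AUC versus DMSO.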

Assay [17] in a line: CCTE_Deisenroth_AIME_96WELL_CTox_Active: Cytotoxicity Assessment (CTOX) in CCTE's 96-well Estrogen Receptor Transactivation Assay with AIME metabolic competence (metabolism positive), Deisenroth Lab (AID 2284028; active = hit-call score of the fitted dose curve at least 0.9, where 1 is the maximum). A digest of the protocol: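 Chemicals (0.002–200 uM) were first incubated 2 h with alginate-immobilized phenobarbital/beta-naphthoflavone-induced male rat liver S9; conditioned medium then went onto VM7Luc4E2 cells for 24 h, with viability read by protease-substrate fluorescence, fitted bidirectionally.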

Assay [18] in a line: CCTE_Deisenroth_AIME_96WELL_CTox_Inactive: Cytotoxicity Assessment (CTOX) in CCTE's 96-well Estrogen Receptor Transactivation Assay without AIME metabolic competence (metabolism negative), Deisenroth Lab (AID 2284029; active = hit-call score of the fitted dose curve at least 0.9, where 1 is the maximum). The method, boiled down:
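Chemicals (0.002 - 200 uM, 10 points) incubated 2 h with alginate-water microspheres (no S9), then medium moved onto VM7Luc4E2 cells for 24 h. Viability by protease-substrate cleavage to fluorescent probe; bidirectional fitting.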

Each structure is given as a SMILES string. Results filed as inconclusive are left out. A structure can be active in one record and inactive in another. The source made the active and inactive calls. The calls were made as follows, unless noted: active = hit-call score of the fitted dose curve at least 0.9, where 1 is the maximum; inactive = score below 0.9.

Sequence of Estrogen receptor (Homo sapiens) (P03372 whole entry, looked up): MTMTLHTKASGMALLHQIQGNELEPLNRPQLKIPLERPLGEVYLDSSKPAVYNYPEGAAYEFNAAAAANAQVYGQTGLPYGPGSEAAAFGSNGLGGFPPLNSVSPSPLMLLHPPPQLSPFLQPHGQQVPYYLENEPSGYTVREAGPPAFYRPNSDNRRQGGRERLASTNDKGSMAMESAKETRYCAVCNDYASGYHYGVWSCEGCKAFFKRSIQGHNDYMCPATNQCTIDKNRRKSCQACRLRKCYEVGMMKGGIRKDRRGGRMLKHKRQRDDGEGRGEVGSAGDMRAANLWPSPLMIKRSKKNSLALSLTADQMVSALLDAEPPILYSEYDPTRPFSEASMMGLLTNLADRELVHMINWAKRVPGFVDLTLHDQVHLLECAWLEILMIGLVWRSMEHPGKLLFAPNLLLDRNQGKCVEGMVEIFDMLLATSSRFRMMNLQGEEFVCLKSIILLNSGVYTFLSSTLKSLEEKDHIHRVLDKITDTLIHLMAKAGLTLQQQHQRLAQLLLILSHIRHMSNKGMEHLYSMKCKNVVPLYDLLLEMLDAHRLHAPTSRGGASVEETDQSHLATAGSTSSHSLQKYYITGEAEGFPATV

For the compound `O=C(O)c1ccccc1`, the compound was classed as inactive in assay [1], in [2], in assay [3], in assay [4], in assay [5] and in assay [6]. Also, the call in assay [7], in [8], in assay [9], in assay [10], in assay [11] and in [12] was inactive. Further, the call in assay [13], in assay [14], in assay [15] and in assay [16] was inactive.
Consider `CCCCOC(=O)C(C)Oc1ccc(Oc2ccc(C(F)(F)F)cn2)cc1` (centres undefined), for which the outcome in assay [4], in assay [7], in [8], in assay [9] and in assay [10] was inactive.
As for `CCSC(=O)N(CC(C)C)CC(C)C`, the outcome in assay [4], in assay [7], in assay [8] and in [10] was inactive.
As to `COCCO`, the call in assay [5], in assay [6], in assay [11], in assay [12], in [13] and in assay [14] was inactive. The compound was called inactive in assay [15] and in [16].
On to `CC(C)(c1ccc(O)cc1)c1ccc(O)cc1`, for which the compound was classed as inactive in assay [1], in [2], in assay [3], in [5], in assay [6] and in assay [11]. In addition, the compound was classed as inactive in assay [12], in [13], in [14], in assay [15] and in assay [16]. For the same compound, the figures for the AC50 in [17], in assay [18] and in assay [6] were 125 µM (active), 104 µM (active) and 15 µM (active), respectively.
As for `CCCCC(CC)CN1C(=O)C2C3C=CC(C3)C2C1=O` (centres undefined), the call in assay [1], in assay [2], in [5], in assay [6], in assay [11] and in [12] was inactive. Moreover, the call in [13], in assay [14], in [15] and in assay [16] was inactive. The AC50 in assay [3] is 4.02 µM (active).
Turning to `N#CSCSc1nc2ccccc2s1`, the figures for the AC50 in assay [1] and in [3] were 27.2 µM (active) and 28.6 µM (active), respectively. In addition, the call in assay [2], in [4], in assay [7] and in assay [10] was inactive.
